Experimental data taken from PubChem BioAssay (Tox21).
Inconclusive results are not listed. Calls of active or inactive are those of the source. Calls come from the whole dose curve; as a rule, active = well fitted cell-killing curve with a large enough effect in the repeat runs; inconclusive = weak or mixed curves, or effect the other way; inactive = flat fitted curve, though single readings scatter.
% is set by controls: 0 for no effect and ±100 for the full control effect.

Test: qHTS assay to identify small molecule antagonists of the estrogen receptor alpha (ER-alpha) signaling pathway using the BG1 cell line in the presence of 0.1 nM 17-beta-estradiol - cell viability counter screen (AID 1259241); note: nearly all actives have a fitted effect of over 40% in size
Conditions: VM7Luc4E2 (BG1) viability, CellTiter-Fluor protease, 22 h, 0.1 nM estradiol agonist added; series mostly up to 92.4 µM
From the text: National Center for Advancing Translational Sciences [NCATS]
NIH Chemical Genomics Center [NCGC]
U.S. Environmental Protection Agency [EPA]
National Institutes of Environmental Health Sciences [NIEHS]
National Toxicology Program [NTP]
U.S. Food and Drug Administration [FDA]
Estrogen receptor (ER), a member of the nuclear hormone receptor plays an important role in development, metabolic homeostasis and reproduction. Two subtypes of ER, ER-alpha and ER-beta, have similar expression patterns with some uniqueness in both types. Endocrine disrupting chemicals (EDCs) and their interactions with steroid hormone receptors like ER causes disruption of normal endocrine function. Therefore, it is important to understand the effect of environmental chemicals in ER signaling pathway. For identifying ER antagonists, VM7Luc4E2 cell line was used to screen against Tox21 compound libraries.
VM7Luc4E2 cell line (provided by Denison MS, University of California) endogenously express full-length ER-alpha and is stably transfected with a plasmid containing four estrogen responsive elements (ERE) upstream of a luciferase reporter gene. The current screening for identification of ER-alpha inhibitors against Tox21 compound libraries used lower concentration (0.1 nM) of 17beta-Estradiol as a stimulator. The cytotoxicity of the Tox21 compound libraries against VM7Luc4E2 cell line was tested by measuring live-cell protease activity using CellTiter-Fluor assay in the same wells.
Tox21 Assay Protocol Summary:
VM7Luc4E2 cells were cultured in phenol red free assay medium containing 10% charcoal stripped FBS for 5 days prior to the assay. The cells were dispensed at 4,000 cells/well in 4 uL of assay medium into white wall/solid-bottom 1536-well plates (Corning Life Sciences, Corning, NY) using a Multidrop Combi (ThermoFisher Scientific, Waltham, MA) dispenser. After the assay plates were incubated at 37C and 5% CO2 for 24 hr, 23 nL of compounds dissolved in DMSO, positive controls or DMSO only was transferred to the assay plates by a Pintool station (Kalypsys, San Diego, CA). The transfer of compounds was followed by the addition of 1 uL of 0.1 nM (final concentration) agonist (17beta-Estradiol)/assay medium using a Flying Reagent Dispenser (FRD, Aurora Discovery, San Diego, CA). The plates were incubated at 37C and 5% CO2 for 22 hr. For cytotoxicity assay, 1 uL of CellTiter-Fluor reagent (Promega Corporation, Madison, WI) was added to each well using the FRD and after 30 min incubation at 37C and 5% CO2, The fluorescence intensity was measured using ViewLux plate reader (PerkinElmer, Shelton, CT).
For `O=C1CCCCO1`, the outcome was “inactive”.
In the case of `O=C(O)CSCC(=O)NC1CCSC1=O` (stereo not given), the outcome is reported as “inactive”.
In the case of `c1ccc(-c2nn[nH]n2)cc1`, the outcome is reported as “inactive”.
With `OC[C@@H](O)C(O)[C@@H](O)CO` (stereo not given in full) the outcome was “inactive”.
With `CCCCCCCCCOC(=O)CCCCC(=O)OCCCCCCC` the outcome was “inactive”.
In the case of `COC(=O)CCCCC(=O)O`, the outcome is reported as “inactive”.
In the case of `CCC(C)OC(C)CC` (stereo not given), the outcome is reported as “inactive”.
With `CCC(=O)c1c(O)cc(O)cc1O` the outcome was “inactive”.
In the case of `CN(C)CC/C=C1/c2ccccc2COc2ccc(CC(=O)O)cc21`, the outcome is reported as “inactive”.
In the case of `CN(C)CCN(C)CCO`, the outcome is reported as “inactive”.
For `CCCCOC(=O)C(C)O` (stereo not given), the outcome was “inactive”.
In the case of `O=C(CN1CCNCC1)NC1CCCCC1`, the outcome is reported as “inactive”.
For `CC(O)COC(C)(C)C` (stereo not given), the outcome was “inactive”.
With `CCCC(=O)Nc1ccc(OCC(O)CNC(C)C)c(C(C)=O)c1` (stereo not given) the outcome was “inactive”.
In the case of `O=Cc1ccccc1Cl`, the outcome is reported as “inactive”.
In the case of `CSc1cnccn1`, the outcome is reported as “inactive”.
For `C[C@]12CCC(=O)C=C1CC[C@H]1[C@@H]3CC[C@](O)(C(=O)CO)[C@@]3(C)C[C@H](O)[C@@]12F`, the outcome was “inactive”.
For `O=C(NCN1CCOCC1)c1cnccn1`, the outcome was “inactive”.
With `CC(Oc1cc(Cl)ccc1Cl)C(=O)O` (stereo not given) the outcome was “inactive”.
With `O=C(O)CNC(=O)CNC(=O)CNC(=O)CSC(=O)c1ccccc1` the outcome was “inactive”.
With `C#CCN[C@@H]1CCc2ccccc21` the outcome was “inactive”.
For `CC1(C)CC(OC(=O)CCCCCCCCC(=O)OC2CC(C)(C)NC(C)(C)C2)CC(C)(C)N1`, the activity change, negative = cytotoxicity was -0.502% [at 19 µM] (inactive).
In the case of `Cn1c(=O)c2[nH]c(Br)nc2n(C)c1=O`, the outcome is reported as “inactive”.
With `O=Cc1cc2ccccc2o1` the outcome was “inactive”.
In the case of `[O]=[Mo](=[O])=[O]`, the activity change, negative = cytotoxicity is reported as 0.14% [at 19 µM] (inactive).
With `CC(=O)Nc1ccc(OC(=O)c2ccccc2OC(C)=O)cc1` the outcome was “inactive”.
For `CN(C)CCOC(=O)C(c1ccccc1)C1(O)CCCC1` (stereo not given), the outcome was “inactive”.
With `O=C1CCC(=O)N1Cl` the outcome was “inactive”.
In the case of `O=C1NC(c2ccccc2)(c2ccccc2)C(=O)N1COP(=O)(O)O`, the outcome is reported as “inactive”.
For `CCC/C=C(\C=O)CC`, the outcome was “inactive”.
With `CC(C)Cn1cnc2c1c(=O)n(C)c(=O)n2C` the outcome was “inactive”.
For `COc1c2occc2c(OC)c2c(=O)cc(C)oc12`, the outcome was “inactive”.
With `CC(=O)OCC(=O)Nc1cc(C#N)cc(NC(=O)COC(C)=O)c1Cl` the outcome was “inactive”.
In the case of `CC(C)(C)NC[C@H](O)COc1cccc2c1CCCC2=O`, the outcome is reported as “inactive”.
With `COC(=O)CCCCC(CCSS/C(CCO)=C(\C)N(C=O)Cc1cnc(C)nc1N)SC(C)=O` (stereo not given) the outcome was “inactive”.
With `CCC[C@@H]1C[C@@H](C(=O)N[C@@H]([C@H]2O[C@H](SC)[C@H](O)[C@@H](O)[C@H]2O)[C@@H](C)O)N(C)C1` the outcome was “inactive”.
With `CC(C)OC(=O)OCOP(=O)(CO[C@H](C)Cn1cnc2c(N)ncnc21)OCOC(=O)OC(C)C` the outcome was “inactive”.
In the case of `CC1(C)[C@H]2CC[C@](C)(C2)[C@H]1O`, the outcome is reported as “inactive”.
In the case of `NCc1ccc(S(N)(=O)=O)cc1`, the outcome is reported as “inactive”.
In the case of `O=S(=O)(O)c1ccc2c(N=Nc3ccc(S(=O)(=O)O)c4ccccc34)c(O)c(S(=O)(=O)O)cc2c1`, the activity change, negative = cytotoxicity is reported as -26.3% [at 8.39 µM] (inactive).
